Test in all cases: DAPPL (digital affinity profiling via proximity ligation, sequencing); 10 mM Tris-HCl pH 7.5, 50 mM NaCl, 1 mM DTT, 4% glycerol, room temperature, 30 min; GST-TFs on glutathione beads, 16-mer random dsDNA library, 0.1% formaldehyde crosslink after washing; high values mean tight binding
Common to all, as to details: protein: recombinant; tags: N-terminal GST; dsDNA, one strand shown

In one assay the target is T1, FLI1 (Homo sapiens, UniProt Q01543 1-452).
T1 sequence: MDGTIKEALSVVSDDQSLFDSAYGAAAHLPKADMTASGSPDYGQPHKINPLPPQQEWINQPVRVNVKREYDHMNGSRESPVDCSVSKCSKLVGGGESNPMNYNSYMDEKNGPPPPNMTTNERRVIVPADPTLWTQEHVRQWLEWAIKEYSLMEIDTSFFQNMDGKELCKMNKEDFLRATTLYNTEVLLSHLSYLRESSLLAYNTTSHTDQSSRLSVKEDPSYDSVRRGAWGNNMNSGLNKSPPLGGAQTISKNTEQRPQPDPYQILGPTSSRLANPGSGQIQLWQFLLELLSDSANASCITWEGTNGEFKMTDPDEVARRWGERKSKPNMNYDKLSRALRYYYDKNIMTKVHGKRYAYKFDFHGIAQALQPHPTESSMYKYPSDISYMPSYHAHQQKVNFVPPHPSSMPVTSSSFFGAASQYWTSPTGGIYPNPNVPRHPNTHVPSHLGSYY
In a few lines: (§1)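 Binding signal is each hexamer's read frequency for a factor divided by its frequency in the tag-only sample. The factors were GST-fused human transcription factors from yeast, captured on glutathione beads, DNA-barcoded and pooled with that sample. Pools were incubated with 200 nmole of a random double-stranded 16-mer DNA library in Tris/NaCl/DTT/glycerol buffer at room temperature for 30 min, then washed, crosslinked with 0.1% formaldehyde, proximity-ligated with BsaI/T4 ligase (1 h, 37 °C), PCR-amplified and sequenced on an Illumina NextSeq500.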

The target in the next assay is T2, ELK1 (Homo sapiens, UniProt P19419 1-428).
T2 sequence: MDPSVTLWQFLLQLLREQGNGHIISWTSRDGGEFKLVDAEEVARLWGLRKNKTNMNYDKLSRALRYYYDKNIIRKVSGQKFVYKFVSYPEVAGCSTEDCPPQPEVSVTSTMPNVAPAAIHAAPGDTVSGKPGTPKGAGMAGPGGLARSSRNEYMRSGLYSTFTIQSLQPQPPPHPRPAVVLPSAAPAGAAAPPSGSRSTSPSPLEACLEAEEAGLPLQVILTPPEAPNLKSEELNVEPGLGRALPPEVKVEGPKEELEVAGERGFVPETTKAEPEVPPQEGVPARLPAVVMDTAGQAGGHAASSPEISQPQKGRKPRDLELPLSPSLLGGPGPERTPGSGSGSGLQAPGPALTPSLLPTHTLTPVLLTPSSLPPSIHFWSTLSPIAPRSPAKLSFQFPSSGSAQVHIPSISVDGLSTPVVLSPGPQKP
In a few lines:
as §1

Another assay addresses T3, GABPA (Homo sapiens, UniProt Q06546 1-454).
T3 sequence: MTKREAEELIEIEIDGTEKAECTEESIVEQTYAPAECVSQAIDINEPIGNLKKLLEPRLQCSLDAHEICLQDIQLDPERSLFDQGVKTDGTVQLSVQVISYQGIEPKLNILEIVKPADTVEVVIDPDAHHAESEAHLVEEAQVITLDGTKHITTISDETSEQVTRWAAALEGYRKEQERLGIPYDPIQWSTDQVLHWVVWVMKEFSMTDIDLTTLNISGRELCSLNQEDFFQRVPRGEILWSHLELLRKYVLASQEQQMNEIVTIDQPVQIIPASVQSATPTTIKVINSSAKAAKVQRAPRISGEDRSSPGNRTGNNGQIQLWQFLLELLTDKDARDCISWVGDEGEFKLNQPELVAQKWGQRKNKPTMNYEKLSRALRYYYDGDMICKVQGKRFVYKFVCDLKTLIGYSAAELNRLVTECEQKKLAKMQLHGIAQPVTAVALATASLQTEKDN
The method, boiled down: as §1

A further assay addresses T4, ERG (Homo sapiens, UniProt P11308 1-479).
T4 sequence: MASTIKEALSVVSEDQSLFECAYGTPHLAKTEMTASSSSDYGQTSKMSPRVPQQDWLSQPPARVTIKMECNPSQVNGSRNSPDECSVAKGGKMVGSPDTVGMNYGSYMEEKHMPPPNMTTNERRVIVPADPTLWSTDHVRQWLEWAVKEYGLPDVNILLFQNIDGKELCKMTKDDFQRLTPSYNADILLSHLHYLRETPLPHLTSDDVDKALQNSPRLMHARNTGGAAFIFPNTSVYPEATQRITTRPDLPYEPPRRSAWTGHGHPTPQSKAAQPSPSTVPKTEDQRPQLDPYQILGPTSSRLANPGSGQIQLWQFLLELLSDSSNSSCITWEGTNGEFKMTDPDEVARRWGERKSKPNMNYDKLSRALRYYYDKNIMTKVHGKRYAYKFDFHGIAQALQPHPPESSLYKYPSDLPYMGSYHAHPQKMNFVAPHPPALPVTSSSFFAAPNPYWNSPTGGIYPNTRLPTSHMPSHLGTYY
In a few lines:
as §1

Another assay deals with ELF1 (Homo sapiens, UniProt P32519 1-619). The method, boiled down: as §1
ELF1, sequence (P32519 whole entry): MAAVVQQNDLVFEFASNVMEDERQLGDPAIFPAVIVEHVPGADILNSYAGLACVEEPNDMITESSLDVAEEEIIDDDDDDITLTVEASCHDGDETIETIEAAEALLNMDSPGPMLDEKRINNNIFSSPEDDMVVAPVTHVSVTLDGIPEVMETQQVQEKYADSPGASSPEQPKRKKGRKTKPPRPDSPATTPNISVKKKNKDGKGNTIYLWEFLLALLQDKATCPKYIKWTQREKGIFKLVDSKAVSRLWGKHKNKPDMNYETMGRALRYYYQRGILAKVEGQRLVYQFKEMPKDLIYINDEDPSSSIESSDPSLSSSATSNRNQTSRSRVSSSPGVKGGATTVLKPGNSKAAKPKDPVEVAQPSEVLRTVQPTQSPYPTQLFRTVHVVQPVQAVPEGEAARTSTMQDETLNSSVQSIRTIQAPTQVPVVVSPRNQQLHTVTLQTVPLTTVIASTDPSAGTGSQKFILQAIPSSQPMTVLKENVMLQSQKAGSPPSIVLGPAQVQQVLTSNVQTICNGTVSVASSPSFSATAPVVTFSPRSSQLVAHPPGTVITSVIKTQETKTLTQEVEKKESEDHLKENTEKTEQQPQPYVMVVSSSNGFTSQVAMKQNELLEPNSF
Another assay has as its target T5, EHF (Homo sapiens, UniProt Q9NZC4 1-300).
T5 sequence: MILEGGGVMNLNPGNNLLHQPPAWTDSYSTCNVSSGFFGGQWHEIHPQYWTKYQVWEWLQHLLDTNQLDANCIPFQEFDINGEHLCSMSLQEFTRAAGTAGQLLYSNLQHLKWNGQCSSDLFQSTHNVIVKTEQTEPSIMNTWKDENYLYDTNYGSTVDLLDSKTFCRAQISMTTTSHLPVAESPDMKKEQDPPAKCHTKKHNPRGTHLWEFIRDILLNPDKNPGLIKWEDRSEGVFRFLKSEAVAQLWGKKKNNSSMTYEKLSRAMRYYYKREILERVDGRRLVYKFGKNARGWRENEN
In a few lines: as §1

The next assay has as its target SPI1 (Homo sapiens, UniProt P17947 1-270). The method, boiled down:
as §1

The next assay deals with SPIB (Homo sapiens, UniProt Q01892 1-262). The method, boiled down: as §1
SPIB, sequence (Q01892 whole entry): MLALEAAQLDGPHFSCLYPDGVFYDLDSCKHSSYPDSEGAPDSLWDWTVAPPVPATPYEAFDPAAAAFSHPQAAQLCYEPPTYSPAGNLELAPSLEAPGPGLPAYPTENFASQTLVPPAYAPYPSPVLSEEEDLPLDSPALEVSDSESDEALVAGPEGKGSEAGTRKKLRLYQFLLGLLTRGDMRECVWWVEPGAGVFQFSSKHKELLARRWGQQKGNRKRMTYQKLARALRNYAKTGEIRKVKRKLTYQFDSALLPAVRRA
The next assay deals with T6, ELK3 (Homo sapiens, UniProt P41970 1-407).
T6 sequence: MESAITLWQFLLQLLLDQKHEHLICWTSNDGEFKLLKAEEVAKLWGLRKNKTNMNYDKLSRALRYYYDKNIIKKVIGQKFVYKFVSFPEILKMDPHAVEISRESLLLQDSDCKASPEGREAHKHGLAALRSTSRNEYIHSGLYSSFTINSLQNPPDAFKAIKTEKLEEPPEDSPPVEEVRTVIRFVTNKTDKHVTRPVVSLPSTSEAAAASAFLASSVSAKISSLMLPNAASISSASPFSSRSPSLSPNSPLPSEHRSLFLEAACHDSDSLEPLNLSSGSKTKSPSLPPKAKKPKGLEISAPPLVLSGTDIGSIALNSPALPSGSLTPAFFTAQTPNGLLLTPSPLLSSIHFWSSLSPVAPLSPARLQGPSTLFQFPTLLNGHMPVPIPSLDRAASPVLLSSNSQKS
In a few lines: as §1

The target of another assay is T7, FEV (Homo sapiens, UniProt Q99581 1-238).
T7 sequence: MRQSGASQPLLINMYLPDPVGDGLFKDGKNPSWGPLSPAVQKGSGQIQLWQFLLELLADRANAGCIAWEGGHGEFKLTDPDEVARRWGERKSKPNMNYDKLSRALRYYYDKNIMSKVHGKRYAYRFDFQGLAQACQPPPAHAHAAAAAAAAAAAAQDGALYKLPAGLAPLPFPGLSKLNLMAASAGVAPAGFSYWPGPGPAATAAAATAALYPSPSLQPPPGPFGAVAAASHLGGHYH
In a few lines: as §1

Another assay has as its target ETV5 (Homo sapiens, UniProt P41161 1-510). The method, boiled down:
as §1

A further assay has as its target T8, SPIC (Homo sapiens, UniProt Q8N5J4 1-248).
T8 sequence: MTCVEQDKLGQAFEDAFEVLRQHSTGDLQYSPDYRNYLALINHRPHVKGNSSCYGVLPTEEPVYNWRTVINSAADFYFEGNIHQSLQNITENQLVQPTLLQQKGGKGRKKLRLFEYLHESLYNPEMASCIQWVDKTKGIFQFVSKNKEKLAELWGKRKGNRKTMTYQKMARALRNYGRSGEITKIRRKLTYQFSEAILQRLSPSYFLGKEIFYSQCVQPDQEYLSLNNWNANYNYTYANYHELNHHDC
In a few lines:
as §1

The next assay has as its target ELF4 (Homo sapiens, UniProt Q99607 1-663). In a few lines:
as §1

The next assay deals with T9, ELK4 (Homo sapiens, UniProt P28324-2 1-405).
T9 sequence: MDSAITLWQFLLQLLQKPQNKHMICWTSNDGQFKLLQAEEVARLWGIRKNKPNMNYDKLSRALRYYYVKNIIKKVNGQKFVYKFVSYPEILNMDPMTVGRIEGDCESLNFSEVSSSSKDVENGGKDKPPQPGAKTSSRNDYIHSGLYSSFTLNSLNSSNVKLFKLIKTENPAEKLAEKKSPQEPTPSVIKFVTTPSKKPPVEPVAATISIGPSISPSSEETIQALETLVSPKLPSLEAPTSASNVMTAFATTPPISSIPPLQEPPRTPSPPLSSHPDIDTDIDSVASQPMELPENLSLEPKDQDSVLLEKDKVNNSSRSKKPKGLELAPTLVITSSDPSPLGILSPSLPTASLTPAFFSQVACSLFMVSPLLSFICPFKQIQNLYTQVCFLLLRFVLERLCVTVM
The method, boiled down:
as §1

The target of the next assay is T10, ETV2 (Homo sapiens, UniProt O00321 1-342).
T10 sequence: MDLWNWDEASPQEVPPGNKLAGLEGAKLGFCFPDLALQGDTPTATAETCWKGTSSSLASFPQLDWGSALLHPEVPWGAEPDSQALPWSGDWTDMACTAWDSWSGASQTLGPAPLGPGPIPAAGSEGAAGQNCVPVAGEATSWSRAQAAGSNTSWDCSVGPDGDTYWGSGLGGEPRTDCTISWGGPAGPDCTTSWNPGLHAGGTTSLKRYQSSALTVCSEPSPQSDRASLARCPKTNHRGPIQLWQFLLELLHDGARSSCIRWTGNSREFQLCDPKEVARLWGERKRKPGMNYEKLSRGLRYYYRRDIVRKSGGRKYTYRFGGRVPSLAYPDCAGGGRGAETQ
The method, boiled down: as §1

Another assay addresses T11, ELF3 (Homo sapiens, UniProt P78545 1-371).
T11 sequence: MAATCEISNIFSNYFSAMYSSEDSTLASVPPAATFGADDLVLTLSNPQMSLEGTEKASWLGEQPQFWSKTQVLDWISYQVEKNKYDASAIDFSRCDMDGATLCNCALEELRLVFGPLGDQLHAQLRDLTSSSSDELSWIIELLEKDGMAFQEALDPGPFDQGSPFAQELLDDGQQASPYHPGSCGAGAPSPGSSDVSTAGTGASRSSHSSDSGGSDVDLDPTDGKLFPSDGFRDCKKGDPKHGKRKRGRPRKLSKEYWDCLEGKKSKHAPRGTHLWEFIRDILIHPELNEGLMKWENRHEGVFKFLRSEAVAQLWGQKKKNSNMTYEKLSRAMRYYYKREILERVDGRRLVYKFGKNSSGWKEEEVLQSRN
The method, boiled down:
as §1

The target of a further assay is CRX (Homo sapiens, UniProt O43186 1-299). In a few lines:
as §1

In another assay the target is ETV1 (Homo sapiens, UniProt P50549 1-477). In a few lines:
as §1

ELF4, sequence (Q99607 whole entry): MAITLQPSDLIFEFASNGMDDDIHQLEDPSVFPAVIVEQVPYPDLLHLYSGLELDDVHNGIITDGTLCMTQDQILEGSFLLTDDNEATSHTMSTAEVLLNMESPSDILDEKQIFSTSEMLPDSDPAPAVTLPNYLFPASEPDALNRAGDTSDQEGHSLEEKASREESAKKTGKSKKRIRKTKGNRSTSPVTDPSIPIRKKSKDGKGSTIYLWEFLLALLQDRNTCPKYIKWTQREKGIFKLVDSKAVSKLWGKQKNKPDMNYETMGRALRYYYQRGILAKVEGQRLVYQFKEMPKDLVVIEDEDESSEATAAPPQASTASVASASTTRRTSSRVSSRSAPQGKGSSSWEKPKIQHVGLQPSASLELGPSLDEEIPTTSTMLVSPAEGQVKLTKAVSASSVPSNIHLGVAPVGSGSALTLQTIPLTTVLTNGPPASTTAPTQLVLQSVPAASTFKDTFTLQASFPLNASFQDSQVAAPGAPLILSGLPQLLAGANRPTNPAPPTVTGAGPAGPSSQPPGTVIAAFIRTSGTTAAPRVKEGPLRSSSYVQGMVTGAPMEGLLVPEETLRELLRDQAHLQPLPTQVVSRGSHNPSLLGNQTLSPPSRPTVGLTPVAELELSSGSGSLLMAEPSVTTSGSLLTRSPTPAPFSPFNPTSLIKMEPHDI
ETV1, sequence (P50549 whole entry): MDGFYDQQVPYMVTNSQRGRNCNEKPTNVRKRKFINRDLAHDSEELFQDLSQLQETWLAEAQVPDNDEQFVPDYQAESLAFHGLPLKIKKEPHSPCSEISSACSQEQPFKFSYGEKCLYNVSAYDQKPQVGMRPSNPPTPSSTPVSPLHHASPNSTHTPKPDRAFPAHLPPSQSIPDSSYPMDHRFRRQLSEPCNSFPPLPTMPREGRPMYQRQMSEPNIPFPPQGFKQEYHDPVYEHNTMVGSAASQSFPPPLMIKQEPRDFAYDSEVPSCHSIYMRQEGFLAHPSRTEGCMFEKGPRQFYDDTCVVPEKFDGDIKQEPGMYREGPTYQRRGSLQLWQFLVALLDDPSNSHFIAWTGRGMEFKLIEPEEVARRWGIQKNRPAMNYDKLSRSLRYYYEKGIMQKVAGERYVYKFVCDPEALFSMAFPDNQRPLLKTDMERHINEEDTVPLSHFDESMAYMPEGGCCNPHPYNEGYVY
ETV5, sequence (P41161 whole entry): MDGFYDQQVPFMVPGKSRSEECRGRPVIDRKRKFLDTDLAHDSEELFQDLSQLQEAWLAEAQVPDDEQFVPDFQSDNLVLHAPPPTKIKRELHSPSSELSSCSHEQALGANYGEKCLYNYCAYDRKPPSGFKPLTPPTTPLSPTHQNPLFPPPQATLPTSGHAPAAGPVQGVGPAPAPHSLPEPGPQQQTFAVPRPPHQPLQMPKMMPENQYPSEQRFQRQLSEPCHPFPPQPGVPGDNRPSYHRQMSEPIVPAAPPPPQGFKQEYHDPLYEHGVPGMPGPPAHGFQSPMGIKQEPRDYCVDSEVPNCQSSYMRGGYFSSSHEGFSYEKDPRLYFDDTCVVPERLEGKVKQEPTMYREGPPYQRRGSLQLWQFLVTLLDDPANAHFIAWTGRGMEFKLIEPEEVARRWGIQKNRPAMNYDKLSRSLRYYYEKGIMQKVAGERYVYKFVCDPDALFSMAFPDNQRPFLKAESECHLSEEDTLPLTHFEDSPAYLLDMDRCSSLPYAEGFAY
CRX, sequence (O43186 whole entry): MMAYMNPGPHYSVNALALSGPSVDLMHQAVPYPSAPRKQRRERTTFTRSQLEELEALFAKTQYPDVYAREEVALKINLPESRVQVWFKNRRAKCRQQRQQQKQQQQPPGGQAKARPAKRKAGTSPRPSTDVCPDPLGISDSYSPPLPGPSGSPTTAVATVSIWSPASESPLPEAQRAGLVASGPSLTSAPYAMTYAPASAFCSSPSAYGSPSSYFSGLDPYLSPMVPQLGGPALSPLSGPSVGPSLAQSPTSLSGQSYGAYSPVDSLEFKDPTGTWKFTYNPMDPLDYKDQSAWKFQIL

For GCCTCC, the binding signal with FLI1 is 1.29 fold enrichment (6-mer frequency, TF over GST control); in the assay with ELK1 it was 1.34 fold enrichment (6-mer frequency, TF over GST control); with GABPA, 1.23 fold enrichment (6-mer frequency, TF over GST control); with ERG, 1.33 fold enrichment (6-mer frequency, TF over GST control); with ELF1, 1.27 fold enrichment (6-mer frequency, TF over GST control); with EHF, 1.31 fold enrichment (6-mer frequency, TF over GST control). Further, the binding signal is 1.38 fold enrichment (6-mer frequency, TF over GST control) in the assay with SPI1; 1.29 fold enrichment (6-mer frequency, TF over GST control) in the assay with SPIB; 1.33 fold enrichment (6-mer frequency, TF over GST control) with ELK3; 1.32 fold enrichment (6-mer frequency, TF over GST control) with FEV; 1.31 fold enrichment (6-mer frequency, TF over GST control) in the assay with ETV5; 1.38 fold enrichment (6-mer frequency, TF over GST control) with SPIC. Besides, the binding signal in the assay with ELF4 is 1.34 fold enrichment (6-mer frequency, TF over GST control); with ELK4, 1.22 fold enrichment (6-mer frequency, TF over GST control); in the assay with ETV2, 1.29 fold enrichment (6-mer frequency, TF over GST control); with ELF3, 1.24 fold enrichment (6-mer frequency, TF over GST control); with CRX, 1.03 fold enrichment (6-mer frequency, TF over GST control); with ETV1, 1.25 fold enrichment (6-mer frequency, TF over GST control).

On to AAGCGG, for which the binding signal with FLI1 is 1.13 fold enrichment (6-mer frequency, TF over GST control); in the assay with ELK1, 1.05 fold enrichment (6-mer frequency, TF over GST control); in the assay with GABPA it was 1.11 fold enrichment (6-mer frequency, TF over GST control); in the assay with ERG, 1.1 fold enrichment (6-mer frequency, TF over GST control); with ELF1, 1.11 fold enrichment (6-mer frequency, TF over GST control); with EHF, 1.15 fold enrichment (6-mer frequency, TF over GST control). The binding signal with SPI1 is 1.81 fold enrichment (6-mer frequency, TF over GST control); in the assay with SPIB, 1.03 fold enrichment (6-mer frequency, TF over GST control); with ELK3 it was 1.11 fold enrichment (6-mer frequency, TF over GST control); with FEV it was 1.12 fold enrichment (6-mer frequency, TF over GST control); with ETV5 it was 1.27 fold enrichment (6-mer frequency, TF over GST control); with SPIC, 1.31 fold enrichment (6-mer frequency, TF over GST control). Also, the binding signal was 1.01 fold enrichment (6-mer frequency, TF over GST control) with ELF4; 1.14 fold enrichment (6-mer frequency, TF over GST control) in the assay with ELK4; 1.19 fold enrichment (6-mer frequency, TF over GST control) with ETV2; 1.17 fold enrichment (6-mer frequency, TF over GST control) with ELF3; 1.11 fold enrichment (6-mer frequency, TF over GST control) with CRX; 1.1 fold enrichment (6-mer frequency, TF over GST control) with ETV1.
